The record followed here is PubChem BioAssay (EPA / NIEHS).

Structures are written as SMILES. Inconclusive results are not listed. The source holds several records for some structures; these can differ, active in one and inactive in another. The source made the active and inactive calls. The calls were made as follows: active = hit-call score of the fitted dose curve at least 0.9, where 1 is the maximum; inconclusive = response in the unintended direction; inactive = score below 0.9.

A short description of experiment [1]: LTEA_HepaRG_LDH_cytotoxicity: Cytotoxicity Assessment in the Life Technologies and Expression Analysis (LTEA) Assay (AID 2283563). In short, it runs like this:
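Human HepaRG hepatic cells are treated with test chemicals for 48 h at up to 100 uM in 0.5% DMSO. Cytotoxicity is scored from medium LDH against the vehicle control.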

Experiment [2] is described as follows: ATG_XTT_Cytotoxicity: Cytotoxicity Assessment in the Attagene TRANS-FACTORIAL HepG2 Assay (AID 2283584). The method in brief:
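Transfect HepG2 with GAL4-UAS reporter units, dose compound, incubate 24 h, then measure viable cell number by XTT. Fit concentration response against DMSO baseline.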

The nature of experiment [3]: TOX21_p53_BLA_p2_viability: Viability Assessment in the Tox21 HCT-116 p53 Agonism Beta-lactamase Assay, Phase 2 (AID 2283591).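 Also: compound exposure lasted 16 h at 37 °C; actives lower the ATP signal meaning cytotoxicity.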 In short, it runs like this: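 Cytotoxicity readout: CellTiter-Glo ATP luminescence, 30 min at room temperature, after the beta-lactamase read. Cells were HCT116 exposed 16 h at 37C to compounds pin-transferred at 217-fold dilution from DMSO stocks.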

The target of experiment [4] is Cellular tumor antigen p53 (Homo sapiens) (UniProt P04637). The experiment can be described thus: TOX21_p53_BLA_p2_ratio: Tox21 HCT-116 p53 Agonism Beta-lactamase Assay, Ratio, Phase 2 (AID 2283592). In short, it runs like this:
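Cleaved-to-uncleaved substrate ratio (460 vs 530 nm) measured in HCT116 cells with an inducible beta-lactamase reporter linked to p53 activity. Compounds incubated 16 h at 37C before 2 h room-temperature CCF4-AM loading.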

The nature of experiment [5]: TOX21_p53_BLA_p3_viability: Viability Assessment in the Tox21 HCT-116 p53 Agonism Beta-lactamase Assay, Phase 3 (AID 2283593).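 Also: cells exposed to compound for 16 h before reading.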 The method in brief:
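Cellular ATP was quantified by CellTiter-Glo luminescence, read after 30 min at room temperature. Beforehand, HCT116 cells (4000/well) received compound 5 h post-seeding, 217-fold diluted from DMSO, then incubated 16 h at 37C.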

Experiment [6] concerns the target Cellular tumor antigen p53 (Homo sapiens) (UniProt P04637). The experiment can be described thus: TOX21_p53_BLA_p3_ratio: Tox21 HCT-116 p53 Agonism Beta-lactamase Assay, Ratio, Phase 3 (AID 2283596). In short, it runs like this:
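Cells were seeded at 4000/well, rested 5 h at 37C, then dosed with DMSO compound solutions (217-fold dilution) for 16 h. CCF4-AM substrate was loaded for 2 h at room temperature, and the 460/530 nm emission ratio was fitted for gain of signal versus DMSO.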

The nature of experiment [7]: TOX21_p53_BLA_p4_viability: Viability Assessment in the Tox21 HCT-116 p53 Agonism Beta-lactamase Assay, Phase 4 (AID 2283597).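 Also: hits lower the luminescence signal meaning cytotoxicity.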 In short, it runs like this: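 Viability is taken as cellular ATP: after 16 h compound exposure of HCT116 cells and a 2 h room-temperature CCF4-AM substrate step, CellTiter-Glo reagent is added and luminescence is measured 30 min later.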
The target of experiment [8] is Cellular tumor antigen p53 (Homo sapiens) (UniProt P04637). The experiment can be described thus: TOX21_p53_BLA_p5_ratio: Tox21 HCT-116 p53 Agonism Beta-lactamase Assay, Ratio, Phase 5 (AID 2283599). In short, it runs like this:
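Beta-lactamase reporter ratio (blue 460 nm over green 530 nm, 405 nm excitation) after 2 h CCF4-AM loading, in HCT-116 cells exposed 16 h at 37 C to compounds pinned at 217-fold dilution. Increases relative to DMSO baseline scored.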

Experiment [9] can be described thus: TOX21_p53_BLA_p5_viability: Viability Assessment in the Tox21 HCT-116 p53 Agonism Beta-lactamase Assay, Phase 5 (AID 2283600). In short, it runs like this:
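Viability is taken from cellular ATP content, measured by luciferase luminescence in the same wells after the beta-lactamase ratio read. Cells are seeded at 4000 per well and exposed to DMSO-dissolved compounds, diluted 217-fold, for 16 h.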

The target of experiment [10] is Cellular tumor antigen p53 (Homo sapiens) (UniProt P04637). As to the kind of experiment: TOX21_p53_BLA_p4_ratio: Tox21 HCT-116 p53 Agonism Beta-lactamase Assay, Ratio, Phase 4 (AID 2283601). In short, it runs like this:
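Signal is the blue/green (460nm/530nm) ratio of cleaved versus uncleaved CCF4-AM substrate, read after 2 h substrate loading. Cells were HCT116 carrying the p53-responsive beta-lactamase reporter, dosed 16 h at 37C, 5% CO2; CellTiter-Glo measured in parallel.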

Experiment [11] can be described thus: Tanguay_ZF_120hpf_MORT_legacy: (Legacy) Oregon State University Tanguay Lab 120 Hour Post-fertilization zebrafish Assay for Mortality (AID 2283633). In short, it runs like this:
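Mortality endpoint from a multiplexed whole-embryo zebrafish screen. Dechorionated wild-type embryos received compound at 6 hpf and remained under static exposure at 28C until 120 hpf, with death noted as a present/absent call.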

A short description of experiment [12]: Tanguay_ZF_120hpf_YSE_legacy: (Legacy) Oregon State University Tanguay Lab 120 Hour Post-fertilization zebrafish Assay for Yolk Sac Edema (AID 2283634). The method in brief: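 Readout: presence or absence of yolk sac edema at 120 hpf, fitted upward against DMSO controls. Exposure ran statically from 6 hpf in dechorionated embryos kept at 28C.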
The nature of experiment [13]: Tanguay_ZF_120hpf_AXIS_legacy: (Legacy) Oregon State University Tanguay Lab 120 Hour Post-fertilization zebrafish Assay for Body Axis Malformation (AID 2283635). In short, it runs like this: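 Static 6–120 hpf chemical exposure of dechorionated wild-type 5D zebrafish, one per well at 28C; morphology endpoint scored binary at 120 hpf relative to DMSO control.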
A short description of experiment [14]: Tanguay_ZF_120hpf_EYE_legacy: (Legacy) Oregon State University Tanguay Lab 120 Hour Post-fertilization zebrafish Assay for Eye Malformation (AID 2283636).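 Also: binary presence or absence of eye malformation scored by brightfield in 120 hpf larvae.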 In short, it runs like this:
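Binary brightfield scoring of eye defects at 120 hpf after static exposure from 6 hpf of single pronase-dechorionated wild-type embryos (28C, 0.64% DMSO). Non-mortality endpoints omitted where embryos died; fit vs DMSO.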

The nature of experiment [15]: Tanguay_ZF_120hpf_SNOU_legacy: (Legacy) Oregon State University Tanguay Lab 120 Hour Post-fertilization zebrafish Assay for Snout Malformation (AID 2283637). In short, it runs like this: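 Binary snout-malformation call at 120 hpf in wild-type 5D embryos, chorion removed by pronase, under static exposure from 6 hpf at 28C (0.64% DMSO). Embryos dying by 24 or 120 hpf excluded.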

Experiment [16] can be described thus: Tanguay_ZF_120hpf_JAW_legacy: (Legacy) Oregon State University Tanguay Lab 120 Hour Post-fertilization zebrafish Assay for Jaw Malformation (AID 2283638). The method in brief: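 Static waterborne exposure of dechorionated wild-type (Tropical 5D) zebrafish from 6 to 120 hpf at 28C, 0.64% DMSO vehicle; 5uM trimethyltin chloride served as positive control. Jaw morphology recorded as binary at 120 hpf.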

Experiment [17] can be described thus: Tanguay_ZF_120hpf_OTIC_legacy: (Legacy) Oregon State University Tanguay Lab 120 Hour Post-fertilization zebrafish Assay for Otic Vesicle Malformation (AID 2283639). In short, it runs like this:
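Statically exposed wild-type 5D zebrafish embryos, kept sealed and dark at 28C through 120 hours post fertilization, were examined by brightfield microscopy for otic vesicle defects. Responses were recorded as present or absent and analysed relative to DMSO.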

Experiment [18] in a line: Tanguay_ZF_120hpf_PE_legacy: (Legacy) Oregon State University Tanguay Lab 120 Hour Post-fertilization zebrafish Assay for Pericardial Edema (AID 2283640). In short, it runs like this: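 Read-out is the presence or absence of pericardial edema at 120 hpf under brightfield, with gain of signal fitted against DMSO controls. Larvae (5D wild-type) were statically exposed at 28C with 0.64% final DMSO.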

Experiment [19] can be described thus: Tanguay_ZF_120hpf_BRAI_legacy: (Legacy) Oregon State University Tanguay Lab 120 Hour Post-fertilization zebrafish Assay for Brain Malformation (AID 2283641). The method in brief: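 Brain malformation in Tropical 5D zebrafish was recorded as a binary endpoint after static compound exposure from early development to 120 hpf at 28C. Activity was analysed against DMSO as negative control.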

A short description of experiment [20]: Tanguay_ZF_120hpf_SOMI_legacy: (Legacy) Oregon State University Tanguay Lab 120 Hour Post-fertilization zebrafish Assay for Somite Malformation (AID 2283647). The method in brief:
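5D WT zebrafish; chorion removed 4 hpf; 1 embryo/well from 6 hpf; static exposure to 120 hpf, 28C, 0.64% DMSO final. Endpoint: somite malformation, binary, brightfield. Mortality excluded.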

Sequence of Cellular tumor antigen p53 (Homo sapiens) (P04637 whole entry, looked up): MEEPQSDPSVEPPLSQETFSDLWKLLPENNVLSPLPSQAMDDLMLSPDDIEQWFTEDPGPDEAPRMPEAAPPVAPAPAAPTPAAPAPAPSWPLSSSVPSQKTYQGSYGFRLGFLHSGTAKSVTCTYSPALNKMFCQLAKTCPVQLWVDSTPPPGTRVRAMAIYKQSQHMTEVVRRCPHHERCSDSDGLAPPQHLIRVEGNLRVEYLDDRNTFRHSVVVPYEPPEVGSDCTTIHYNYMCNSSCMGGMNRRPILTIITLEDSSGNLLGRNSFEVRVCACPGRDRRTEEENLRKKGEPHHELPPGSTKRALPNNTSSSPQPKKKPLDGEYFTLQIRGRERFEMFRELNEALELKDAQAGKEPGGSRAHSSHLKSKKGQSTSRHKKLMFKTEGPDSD

A word on the AC50: it is the midpoint of the concentration-response curve, whichever way the signal moves. Consider `CC(C)(C)CC(C)(C)c1ccc(O)c(-n2nc3ccccc3n2)c1`, for which the result in experiment [1], in [2], in experiment [3], in experiment [4], in experiment [5] and in [6] was inactive. For the same compound, the outcome in [7], in experiment [8], in [9], in [10], in experiment [11] and in experiment [12] was inactive. The call in experiment [13], in [14], in experiment [15], in experiment [16], in experiment [17] and in [18] was inactive. Further, the result in experiment [19] and in [20] was inactive. For the same compound, the AC50 in experiment [5] is 38.6 µM (active).

For the compound `OC1CCC(C2CCCCC2)CC1` (stereo not given), the compound was classed as inactive in experiment [1], in [2], in experiment [3], in experiment [4], in [5] and in experiment [6]. For the same compound, the result in experiment [8], in experiment [9], in experiment [10], in experiment [11], in experiment [12] and in experiment [13] was inactive. Also, the outcome in experiment [14], in experiment [15], in experiment [16], in experiment [17], in experiment [18] and in experiment [19] was inactive. Further, the compound was called inactive in experiment [20].

As to `c1ccc2c(c1)ccc1ccccc12`, the compound was called inactive in [1], in [2], in [3], in experiment [4], in experiment [6] and in experiment [7]. The outcome in experiment [10], in experiment [11], in [12], in [13], in [14] and in [15] was inactive. Moreover, the result in experiment [16], in experiment [18] and in experiment [19] was inactive.

On to `CCCCC(CC)COC(=O)CCCCC(=O)OCC(CC)CCCC` (stereo not given), for which the compound was called inactive in experiment [1], in experiment [2], in [3], in experiment [5], in experiment [6] and in experiment [8]. Besides, the compound was called inactive in experiment [9], in [10], in experiment [11], in [12], in experiment [13] and in experiment [14]. Further, the outcome in experiment [15], in [16], in [17], in [18], in [19] and in [20] was inactive.

Turning to `COc1ccc([N+](=O)[O-])cc1N`, the compound was classed as inactive in experiment [1], in experiment [2], in experiment [4], in experiment [5], in experiment [6] and in experiment [7]. The result in experiment [8], in experiment [9], in [10], in experiment [11], in [12] and in experiment [13] was inactive. The compound was classed as inactive in [14], in experiment [15], in experiment [16], in experiment [17], in [18] and in experiment [20].

Turning to `CCOC(=O)CC(O)(CC(=O)OCC)C(=O)OCC`, the compound was classed as inactive in experiment [1], in experiment [2], in [3], in experiment [4], in experiment [10] and in [11]. Also, the result in experiment [12], in experiment [13], in [14], in experiment [15], in experiment [16] and in experiment [17] was inactive. In addition, the compound was called inactive in [18], in experiment [19] and in experiment [20].

Consider `CC(C)(C)c1cccc(C(C)(C)C)c1O`, for which the compound was classed as inactive in experiment [1], in [2], in experiment [3], in experiment [4], in experiment [5] and in experiment [6]. The outcome in experiment [7], in [8], in [9], in [10], in [11] and in experiment [12] was inactive. The compound was called inactive in experiment [14], in experiment [15], in experiment [16], in experiment [17], in experiment [18] and in [19]. Besides, in experiment [20], the compound was called inactive.
